For 14 molecules, growth results are on record in PubChem BioAssay (NCI).

Compounds without any hit were thinned out: in the full panel of roughly 83,000, 20% have a hit.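 Testing used 96-well plates and a 48-hour single-concentration exposure. Example: -40 means 40% of the starting cells died.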 Unmarked numbers belong to inactive results. Active and inactive are the calls of the source. Rule for the calls: active = growth percent below 10; inactive = the rest.

Among the test systems are T-47D breast; BT-549 breast; MDA-MB-435 melanoma; SW-620 colon; MCF7 breast; HCT-116 colon; HCC-2998 colon; KM12 colon; MDA-MB-468 breast.
Holding throughout (assay): NCI-60 one-dose screen, 48 h (100 = growth as untreated, 0 = no growth, -100 = all killed)
Holding throughout (conditions): 10 µM

As for `COc1ccc(C(=O)NC(=S)N2CCN(c3ncnc4c3cnn4-c3ccccc3)CC2)cc1`, the growth is 70.3% with T-47D breast; 88.2% with BT-549 breast; 84.8% with MDA-MB-435 melanoma; 80.5% with SW-620 colon; 54.3% in the experiment with MCF7 breast; 66.6% in the experiment on HCT-116 colon. The growth was 87% in the experiment on HCC-2998 colon, 84.4% with KM12 colon and 61.2% in the experiment on MDA-MB-468 breast.

`C=C(C)[C@@H]1CC[C@]2(COP(=O)(OCC)OCC)CC[C@]3(C)[C@H](CC[C@@H]4[C@@](C)(CCCN)[C@H](C(=C)C)CC[C@]43C)[C@@H]12`: the growth was 19% with T-47D breast; -8.75% (active) with BT-549 breast; 14.3% with MDA-MB-435 melanoma; 12.4% in the experiment with SW-620 colon; 6.11% (active) with MCF7 breast; -31.4% (active) with HCT-116 colon. Besides, the growth in the experiment on HCC-2998 colon was 10.7%; in the experiment with KM12 colon, 16.8%; in the experiment on MDA-MB-468 breast, 5.69% (active).

Turning to `CN1CCO/C1=C(/NC(=O)c1ccc(Cl)cc1)[P+](c1ccccc1)(c1ccccc1)c1ccccc1`, the growth is 66% in the experiment on T-47D breast; 90.1% with BT-549 breast; 66.7% in the experiment with MDA-MB-435 melanoma; 97.1% with SW-620 colon; 62.9% in the experiment on MCF7 breast; 45.9% in the experiment with HCT-116 colon. Further, the growth with HCC-2998 colon is 89.1%; in the experiment on KM12 colon, 64.5%; in the experiment on MDA-MB-468 breast, -19.6% (active).

As for `CN(C(=O)c1ccc(C(C)(C)C)cc1)c1sc2c(c1C#N)CCC(=O)C2`, the growth in the experiment on T-47D breast is -40.3% (active); in the experiment on BT-549 breast, -27.7% (active); with MDA-MB-435 melanoma, 14.7%; in the experiment on SW-620 colon, -42.3% (active); in the experiment on MCF7 breast, 25.7%; in the experiment with HCT-116 colon, -9.14% (active). Moreover, the growth in the experiment with HCC-2998 colon was -4.22% (active); in the experiment on KM12 colon, -6.74% (active); in the experiment with MDA-MB-468 breast, -41.4% (active).

As to `CN1CCc2c(sc3ncnc(N/N=C/c4cn(-c5ccccc5)nc4-c4ccc(Cl)cc4)c23)C1`, the growth in the experiment with T-47D breast was 35.9%; with BT-549 breast, 41.1%; in the experiment with MDA-MB-435 melanoma, 41.9%; with SW-620 colon, 10.8%; with MCF7 breast, -31.6% (active); in the experiment with HCT-116 colon it was 2.65% (active). Further, the results for the growth with HCC-2998 colon, in the experiment with KM12 colon and in the experiment with MDA-MB-468 breast were 5.24% (active), 21.6% and -55.4% (active), respectively.

Turning to `O=S(=O)(Nc1ncccn1)c1ccc(-n2c(-c3ccccc3)nc(-c3ccccc3)c2-c2ccccc2)cc1`, the growth is 52.2% in the experiment on T-47D breast; 69% in the experiment on BT-549 breast; 101% in the experiment with MDA-MB-435 melanoma; 91.9% with SW-620 colon; 71.1% with MCF7 breast; 86.4% in the experiment with HCT-116 colon. Besides, the growth is 89.3% in the experiment on HCC-2998 colon, 88.4% in the experiment on KM12 colon and 85.7% in the experiment on MDA-MB-468 breast.

Take `CC(=O)NCC1=C(C)C=C2C(=O)[C@](C)(O)C3(CC3)C(C)=C21`: the growth in the experiment on T-47D breast was -11.8% (active); in the experiment on BT-549 breast, -46.5% (active); in the experiment on MDA-MB-435 melanoma it was -80% (active); in the experiment on SW-620 colon, 70.1%; in the experiment on MCF7 breast it was 3.29% (active); with HCT-116 colon, -45.1% (active). Further, the growth in the experiment with HCC-2998 colon is -79.4% (active); in the experiment with KM12 colon, -5.71% (active); in the experiment on MDA-MB-468 breast it was -79.7% (active).

As for `COc1ccc(-c2nc(S(=O)(=O)c3ccc(C)cc3)c(S(=O)(=O)CC(=O)N(C)Cc3ccccc3)o2)cc1`, the growth was -57.8% (active) in the experiment on T-47D breast; 72.6% in the experiment on BT-549 breast; 32% in the experiment on MDA-MB-435 melanoma; 9.27% (active) in the experiment on SW-620 colon; 7.73% (active) in the experiment with MCF7 breast; 6.34% (active) with HCT-116 colon. Moreover, the growth in the experiment on HCC-2998 colon is 46.6%; in the experiment on KM12 colon, 57.5%; in the experiment on MDA-MB-468 breast, -38.8% (active).

Turning to `O=c1[nH]c2ccc(Cl)cc2cc1CSc1ccc(Nc2nccc(-c3ccc4ccccc4c3)n2)cc1`, the growth with T-47D breast was 100%; with BT-549 breast, 83.4%; with MDA-MB-435 melanoma it was 84.7%; in the experiment on SW-620 colon, 17.6%; in the experiment with MCF7 breast, 29.2%; in the experiment with HCT-116 colon, 55%. Further, the growth in the experiment with HCC-2998 colon was 79.6%; with KM12 colon, 53%; in the experiment with MDA-MB-468 breast, 15.2%.

Take `CN1CCN(c2ccc(Nc3nc(NCCCNC(=O)c4ccc(F)cc4)c4sccc4n3)cc2)CC1`: the growth is 51.5% in the experiment with T-47D breast; 108% in the experiment with BT-549 breast; 51.1% in the experiment with MDA-MB-435 melanoma; 58.3% in the experiment with SW-620 colon; 31% with MCF7 breast; 33.5% in the experiment with HCT-116 colon. For the same molecule, the growth in the experiment on HCC-2998 colon is 66.4%; in the experiment with KM12 colon it was 53.7%; in the experiment with MDA-MB-468 breast, 59.1%.

Consider `Cc1ccc(C(=O)NCCCNc2nc(Nc3ccc(N4CCN(C)CC4)cc3)nc3ccsc23)cc1`, for which the growth in the experiment on T-47D breast is 4.51% (active); with BT-549 breast, 65.4%; in the experiment with MDA-MB-435 melanoma it was 43.9%; in the experiment on SW-620 colon it was 31.6%; in the experiment on MCF7 breast, 16.6%; in the experiment on HCT-116 colon, 9.28% (active). The growth in the experiment with HCC-2998 colon was 43.7%; in the experiment on KM12 colon it was 37.2%; in the experiment on MDA-MB-468 breast, 45.4%.

For the molecule `CCN1CCN(c2ccc(NC(=O)Nc3ccc4c(c3F)CCN4c3ccnc(C(=O)NC)c3)cc2C(F)(F)F)CC1`, the growth in the experiment on T-47D breast was 105%; in the experiment on BT-549 breast, -39.7% (active); in the experiment on MDA-MB-435 melanoma, -92.7% (active); in the experiment on SW-620 colon it was -76.9% (active); with MCF7 breast it was -77.9% (active); with HCT-116 colon it was -96.5% (active). Besides, the values for the growth with HCC-2998 colon, with KM12 colon and with MDA-MB-468 breast were 120%, -83.3% (active) and 98.9%, respectively.

For `CC(=O)Nc1ccc(-c2cn(-c3cccc(C(=O)Nc4cc(C(F)(F)F)cc(C(F)(F)F)c4)c3)nn2)cn1`, the growth in the experiment on T-47D breast is 33.9%; with BT-549 breast, -39.6% (active); with MDA-MB-435 melanoma it was -34.3% (active); with SW-620 colon, -31.5% (active); in the experiment on MCF7 breast, -25% (active); in the experiment with HCT-116 colon, 10.6%. Further, the results for the growth in the experiment with HCC-2998 colon, in the experiment with KM12 colon and in the experiment on MDA-MB-468 breast were -62.1% (active), -27.6% (active) and -46.5% (active), respectively.

Consider `COc1ccc(CN2[C@H](C(=O)NCCCCCCC(=O)NO)Cc3c([nH]c4ccccc34)[C@H]2C2CC2)cc1`, for which the growth in the experiment on T-47D breast was -10.3% (active); with BT-549 breast, 25.5%; with MDA-MB-435 melanoma, -49.1% (active); in the experiment on SW-620 colon, -68.1% (active); in the experiment with MCF7 breast, 6.39% (active); in the experiment with HCT-116 colon it was 2.09% (active). The growth is -36.7% (active) with HCC-2998 colon, 12.5% in the experiment with KM12 colon and 4.06% (active) with MDA-MB-468 breast.
